Data reported in PubChem BioAssay (NCI).
Compounds without any hit were thinned out: in the full panel of roughly 79,000, 15% have a hit. Activity calls are given as the source filed them. Cut-off read from the data, not from the text of the source: active = growth inhibition above about 70%; inactive = the rest.

Assays:
[1] = NCI Yeast Anticancer Drug Screen. Data for the rad50 strain (AID 155);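 note: 0% = growth of vehicle-only cultures of the same strain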; details: S. cerevisiae rad50 strain growth inhibition; at 50.0 µM; active compounds read high
Summary of the method: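 A DNA repair-deficient yeast mutant serves as the test organism; compound-induced growth inhibition is calculated against vehicle-treated cells.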

[2] = NCI Yeast Anticancer Drug Screen. Data for the mec2-1 strain (AID 157); details: S. cerevisiae mec2-1 strain, at 50.0 µM, active compounds read high
Summary of the method: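 Vehicle-treated cultures served as reference for growth inhibition of compound-exposed mec2-1 yeast.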

[3] = NCI Yeast Anticancer Drug Screen. Data for the sgs1 mgt1 strain (AID 161);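 note: 0% = growth of cultures given vehicle only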; details: S. cerevisiae sgs1 mgt1 strain, at 50.0 µM, active compounds read high
Summary of the method: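 Inhibition of yeast growth, normalised to vehicle-treated controls, is reported for a strain bearing genetic alterations in DNA damage repair.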

[4] = NCI Yeast Anticancer Drug Screen. Data for the cln2 rad14 strain (AID 165);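 note: 0% = growth equal to vehicle treated cultures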; details: S. cerevisiae cln2 rad14 strain, at 50.0 µM, active compounds read high
Summary of the method: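 Each compound was tested on cln2 rad14 yeast. Inhibition of growth was calculated against vehicle-exposed controls.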

[5] = NCI Yeast Anticancer Drug Screen. Data for the bub3 strain (AID 167); details: S. cerevisiae bub3 mutant strain, at 50.0 µM, active compounds read high
Summary of the method: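 Inhibition values come from growth of compound-treated mutant yeast normalised to vehicle-treated controls.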

[6] = NCI Yeast Anticancer Drug Screen. Data for the mlh1 rad18 strain (AID 175); details: S. cerevisiae mlh1 rad18 strain growth inhibition; at 50.0 µM; active compounds read high
Summary of the method: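 Vehicle-treated cultures served as the reference for growth inhibition in a yeast strain carrying DNA damage repair alterations exposed to each compound.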

Measured: growth inhibition

Cc1ccc(S(=O)(=O)CC(=O)CC(=O)C(=O)Nc2ccc(Cl)cc2C)cc1
inactive: [1] 11.2% | [2] -0.3% | [3] -7.95% | [4] -22.4% | [5] -0.75% | [6] 27.3%

O=C(Nc1ccc(N=Nc2ccccc2)cc1)c1ccc(Cl)cc1
inactive: [1] -11.1% | [2] 2.3% | [3] 12.1% | [4] -60.1% | [5] 2.35% | [6] -7.95%

O=C1CC(NC(=O)c2ccccc2)C(=O)O1 (stereo unspecified)
inactive: [1] -5.75% | [2] 3.4% | [3] 18.8% | [4] -31.1% | [5] 4.3% | [6] -21.4%

OCC1COC(c2ccc(Cl)cc2)O1 (stereo unspecified)
inactive: [1] -10.1% | [2] -10.4% | [3] -19.8% | [4] -17.9% | [5] -16.4% | [6] -7.75%

CC(=O)Nc1ccc(Cc2ccc(O)cc2)cc1
inactive: [1] 1.55% | [2] 6.65% | [3] -3.75% | [4] -31.1% | [5] -3.55% | [6] -1.45%

NCCCn1[nH]c(=O)c2ncccc2c1=O
inactive: [1] -60.1% | [2] -28.8% | [3] -11.7% | [4] -91.5% | [5] -21.6% | [6] -18.7%

OC(CCCN1CCN2CCc3[nH]c4ccccc4c3C2C1)c1ccc(F)cc1 (stereo unspecified)
inactive: [1] 23.9% | [2] -1.8% | [3] 13.7% | [4] 14.3% | [5] 1.3% | [6] 10.8%

CCCCCCCCCCCCCCCCCC(=O)NC(=O)Nc1ccc(C)cc1
inactive: [1] -3.9% | [2] 17.6% | [3] -10.1% | [4] -17% | [5] -9.65% | [6] 11.2%

CN(C(=O)C12C3C4C5C3C1(C(=O)O)C5C42)C(C)(C)C (stereo unspecified)
inactive: [1] 35.4% | [2] 12.2% | [3] 0.85% | [4] 18.8% | [5] 28.1% | [6] 25.9%

Cc1cc(=O)[nH]c(NNC(=S)NC2CCCCC2)n1
inactive: [1] -17.4% | [2] -41.8% | [3] 10.9% | [4] 2.85% | [5] -28.4% | [6] -18.6%

CC(C/C=C(/C=O)C(C)CC(C)(C)C)CC(C)(C)C (stereo unspecified)
inactive: [1] 43.9% | [2] 20.2% | [3] 36.3% | [4] -24.1% | [5] 4.85% | [6] 61.8%

CC(=O)OCC1OC(n2c(C)c(N=Nc3ccc(Cl)cc3)c(C)c(C#N)c2=S)C(OC(C)=O)C(OC(C)=O)C1OC(C)=O (stereo unspecified)
inactive: [1] 4.65% | [2] -0.75% | [3] 25.1% | [4] 11.9% | [5] 7.55% | [6] 18.8%

C/C(=N/Nc1ccc([N+](=O)[O-])cc1[N+](=O)[O-])C1CC2CCC1C2 (stereo unspecified)
inactive: [1] -17.4% | [2] 2.05% | [3] 2.1% | [4] -4.3% | [5] 3% | [6] -16.6%

O=C1C(Cl)N(c2c(Cl)cccc2Cl)C1c1c[nH]c2ccccc12 (stereo unspecified)
inactive: [1] -35.5% | [2] -43.6% | [3] -34.2% | [4] -22.4% | [5] -20.9% | [6] -41.8%

Cc1ccc(C2=CSC3=NCCN23)cc1Cl
inactive: [1] -29.9% | [2] -43.8% | [3] 5.3% | [4] -6.3% | [5] -17.9% | [6] 23.4%

CC(=O)c1ccc(OCc2ccccc2)cc1OCc1ccccc1
inactive: [1] 7% | [2] 4.5% | [3] -9.8% | [4] 11.7% | [5] 4.8% | [6] -18.6%

C=C(C)COC1CCCCO1 (stereo unspecified)
inactive: [1] -3.75% | [2] -15.1% | [3] -36.7% | [4] 14.7% | [5] -42.3% | [6] -39.1%

CC(C)(C)NC(=O)NCCCl
inactive: [1] 1% | [2] -11.4% | [3] -2.45% | [4] -33.9% | [5] 2.95% | [6] 5.35%

CC(=O)ON(C(C)=O)c1ccc(C(N)=O)cc1
inactive: [1] -16.6% | [2] 6.8% | [3] -13.2% | [4] 6.25% | [5] -15.3% | [6] -71.5%

CC(=O)OCCOCCN1CCN(c2c(O)c3c(c(O)c2Cl)C(=O)C=CC3=O)CC1
active: [1] 79.7% | [2] 88.2% | [3] 90.8% | [4] 87.1% | [5] 89.3% | [6] 89.8%

Clc1nc(Sc2ccc(Br)cc2)c(Cl)c(Sc2ccc(Br)cc2)n1
inactive: [1] -18.9% | [2] -2.3% | [3] 8.05% | [4] -0.8% | [5] 1.5% | [6] -17.6%
